# According to PubChem BioAssay:
# Where “and” joins values, the source holds several entries; their conditions need not be identical. Equal values may be shown once. Results filed as inconclusive are left out. Calls of active or inactive are those of the source.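 How the source made its calls, unless noted: active means compounds killing one labelled cell type while sparing the other, by normalised counts and ratio limits, not self-fluorescent; inactive means the rest.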
# Experiments:
# [1] = EMT-state selective cytotoxicity in co-culture – imaging, PC-3E GFP, TEM4-18 mCherry, primary screen (AID 1345086); conditions: PC-3E GFP / TEM4-18 mCherry co-culture, imaging cell counts, at 1 µM; for red/green cell ratio (normalised): actives lie on both sides;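 on all read-outs here: cells exposed to compound for 72 h before imaging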;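 on red/green cell ratio (normalised): normalised mesenchymal count divided by normalised epithelial count so high means epithelial killing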
# [2] = compounds altering circadian rhythm period length – cell-based, LOPAC library, luminescence reporter (AID 2774; call rule not given here;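 further: values are relative to mean of DMSO wells on each plate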); conditions: circadian reporter cells, at 7 µM, actives lie on both sides
# [3] = compounds altering viability of human ES cells (AID 493140; call rule not given here;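 further: cells exposed to compounds for four days before counting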); conditions: human embryonic stem cell survival screen; stronger effect = higher value
# [4] = P. berghei load reduction in hepatocytes – cell-based, HepG2, luciferase luminescence, HepG2 viability, primary screen (AID 624349; in the data active means parasite load remaining mostly below about 12%, no sharp cut-off; inactive means mostly above about 10%;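 further: 100% = mean of DMSO negative control wells on the same plate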); conditions: P. berghei liver stage in HepG2, luciferase luminescence, concentration not given here; parasite load remaining: stronger effect = lower value; viability: measured here: HepG2 viability without parasites
# [5] = system: Hepatitis C virus NS3 helicase; test: blockers of NS3h binding to ssDNA – biochemical, fluorescence polarization, LOPAC1280 library, primary screen (AID 687035; in the data active means inhibition above about 37%); conditions: Purified HCV NS3 helicase, Cy5-dT15 ssDNA binding fluorescence polarization; stronger effect = higher value; concentration not given here
# [6] = compounds altering Cy5-DNA-NS3h complex signal – biochemical, LOPAC1280, artefact control for HCV NS3 helicase inhibitor project (AID 687037; call rule not given here); conditions: Cy5-DNA-NS3h complex fluorescence interference counterscreen
# [7] = system: Aerobactin synthetase IucA (Klebsiella pneumoniae); test: inhibition of K. pneumoniae IucA enzyme – biochemical, Tocris library, absorbance (AID 1345561; call rule not given here;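 further: 100% = enzyme without compound and 0% = no enzyme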); conditions: purified IucA enzyme assay, absorbance (OD) read-out; stronger effect = lower value;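 tested at 8 µM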
# [8] = system: Aerobactin synthetase IucA (Klebsiella pneumoniae, hypervirulent); test: biochemical IucA inhibition screen of LOPAC library by absorbance (AID 1346212; call rule not given here;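 further: 100% = no compound wells and 0% = no enzyme wells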); conditions: IucA enzyme assay, absorbance (OD) readout; stronger effect = lower value;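 tested at 8 µM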
# [9] = blockers of cellular phospholipid synthesis – cell-based, LOPAC library, screen 4, primary screen (AID 1347384; call rule not given here); conditions: animal cells, phospholipid biosynthesis inhibition screen; at 10 µM
# [10] = MELAS cybrid and Rieske KO viability enhancers – cell-based, MELAS cybrids, Rieske KO mouse fibroblasts, CellTiter-Glo, primary screen (AID 1508586;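 active means mean z-score across replicates of 1.96 or higher in either the MELAS or the Rieske mutant cell line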;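 further: z relative to plate mean and SD of compound and empty wells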); conditions: low glucose
# [11] = system: Aerobactin synthetase IucA (Klebsiella pneumoniae hvKP1); test: IucA enzyme inhibition, primary screen, biochemical, Spectrum library (AID 1346200; call rule not given here;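 further: 100% = wells without compound and 0% = wells lacking enzyme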); conditions: malachite green pyrophosphate, A620, at 8 µM, stronger effect = lower value
# [12] = viability loss with induced miR-34 in A549 – imaging, A549 dox-inducible miR-34, nuclei and caspase counts, primary screen (AID 1347080;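 active means compounds whose cell count with miR-34 switched on is under 0.7 times the count with it off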); conditions: A549 miR-34 inducible, Hoechst nuclei count, 48 h
# [13] = rescue of PC12 cells from polyQ htt toxicity – LDH release (AID 1610); conditions: PC12 mutant huntingtin toxicity, final LDH at 4 uM, stronger effect = lower value
# [14] = measured here: epithelial PC-3E GFP cell survival
# [15] = measured here: mesenchymal TEM4-18 mCherry cell survival
# [16] = counts scaled to control wells, 1 = unselective
structure (smiles),measurement,setting,value
COc1cc2c(c3oc4cccc(O)c4c(=O)c13)[C@@H]1C=CO[C@@H]1O2,red/green cell ratio (normalised),[1],0.95 (inactive)
same,normalised cell number,[1]; [14],1.04
same,normalised cell number,[1]; [15],0.98
CCCN1CCC[C@@H]2Cc3[nH]ncc3C[C@H]21,period change,[2],-0.035 hour (inactive) and -0.145 hour (inactive)
same,survival,[3],16 (inactive)
same,parasite load remaining,[4],75.7% (inactive) and 34.7% (inactive)
same,viability,[4],68.7% and 143%
same,inhibition,[5],-2% (inactive) and -1% (inactive)
same,fluorescence ratio (interference),[6],1 (inactive)
same,red/green cell ratio (normalised),[1],1.24 (inactive)
same,normalised cell number,[1]; [14],0.89
same,normalised cell number,[1]; [15],1.1
same,remaining activity,[7],126% (inactive)
same,remaining activity,[8],117% (inactive)
same,outcome,[9],inactive
same,z-score,"[10]; MELAS cybrid survival, CellTiter-Glo 48 h, stronger effect = higher value",0.372 (inactive)
same,z-score,"[10]; Rieske KO mouse fibroblast survival, CellTiter-Glo 72 h",-0.161
Fc1ccc(N2CCNCC2)c(F)c1,red/green cell ratio (normalised),[1],1.03 (inactive)
same,normalised cell number,[1]; [14],1.01
same,normalised cell number,[1]; [15],1.04
CC(=O)O[C@@H]1C[C@@]2(C)[C@H](c3ccoc3)C[C@H]3O[C@]32[C@]2(C)C(=O)C(O)=C3C(C)(C)C(=O)C=C[C@]3(C)C12 (stereo partly drawn),red/green cell ratio (normalised),[1],0.93 (inactive)
same,normalised cell number,[1]; [14],0.15
same,normalised cell number,[1]; [15],0.14
same,activity remaining,[11],102% (inactive)
C[N+]1(C)CCc2cc3c(cc2[C@H]1C1OC(=O)c2c1ccc1c2OCO1)OCO3 (stereo partly drawn),red/green cell ratio (normalised),[1]; [16],0.88 (inactive)
same,normalised cell number,[1]; [14],1.35
same,normalised cell number,[1]; [15],1.18
same,activity remaining,[11],129% (inactive)
C[C@H]1OC(O[C@H]2[C@@H](O)CC(O[C@H]3[C@@H](O)C[C@H](O[C@H]4CC[C@]5(C)C6CC[C@]7(C)[C@@H](C8=CC(=O)OC8)[C@@H](O)C[C@]7(O)[C@@H]6CC[C@@H]5C4)O[C@@H]3C)O[C@@H]2C)C[C@H](O)C1O (stereo partly drawn),red/green cell ratio (normalised),[1],0.34 (inactive)
same,normalised cell number,[1]; [14],0.21
same,normalised cell number,[1]; [15],0.07
same,activity remaining,[11],115% (inactive)
CCC(C)C1C(=O)OC(C(C)C)C(=O)N(C)C(C(C)C)C(=O)OC(C(C)C)C(=O)N(C)C(C(C)C)C(=O)OC(C(C)C)C(=O)N1C (stereo not drawn),red/green cell ratio (normalised),[1]; [16],0.98 (inactive) and 0.86 (inactive)
same,normalised cell number,[1]; [14],1.02 and 0.67
same,normalised cell number,[1]; [15],1 and 0.58
Cc1cc(O)cc2oc(=O)c3c(O)cc(O)cc3c12,red/green cell ratio (normalised),[1]; [16],0.89 (inactive)
same,normalised cell number,[1]; [14],0.99
same,normalised cell number,[1]; [15],0.88
C[C@@H]1CC[C@@]2(NC1)OC1CC3C4CC=C5C[C@@H](O)CC[C@]5(C)C4CC[C@]3(C)C1[C@@H]2C (stereo partly drawn),red/green cell ratio (normalised),[1]; [16],1.02 (inactive)
same,normalised cell number,[1]; [14],1.11
same,normalised cell number,[1]; [15],1.13
CN1C(=O)c2ccccc2NC(=O)[C@@H]1Cc1ccccc1,red/green cell ratio (normalised),[1]; [16],1.03 (inactive)
same,normalised cell number,[1]; [14],1.1
same,normalised cell number,[1]; [15],1.13
COc1cc2c(cc1OC)[C@@]13CCN4CC5=CCOC6CC(=O)N2C1[C@H]6[C@H]5C[C@H]43 (stereo partly drawn),parasite load remaining,[4],97.7% (inactive) and 56.5% (inactive)
same,viability,[4],63.5% and 87.4%
same,red/green cell ratio (normalised),[1],1.35 (inactive)
same,red/green cell ratio (normalised),[1]; [16],0.96 (inactive)
same,normalised cell number,[1]; [14],1.05 and 0.91
same,normalised cell number,[1]; [15],1.02 and 1.23
same,activity remaining,[11],105% (inactive)
same,fold change,[12]; stronger effect = lower value,0.942 (inactive)
same,fold change,[12]; measured here: relative caspase fold change +Dox/-Dox,2.52
same,cell count,"[12]; measured here: total cells with miR-34 induction, stronger effect = lower value",11600
same,cell count,[12]; measured here: total cells without miR-34 induction,12300
C[C@]12[C@H](O)CC3C(CC[C@@H]4C[C@@H](O)CC[C@]34C)[C@@]1(O)CC[C@@H]2C1=CC(=O)OC1 (stereo partly drawn),red/green cell ratio (normalised),[1],0.53 (inactive)
same,normalised cell number,[1]; [14],0.38
same,normalised cell number,[1]; [15],0.2
C[N+]12CC[C@@]34c5ccccc5N5C(=O)CC6OCC=C(C1)[C@@H](CC32)[C@@H]6C54 (stereo partly drawn),red/green cell ratio (normalised),[1]; [16],1.07 (inactive)
same,normalised cell number,[1]; [14],0.95
same,normalised cell number,[1]; [15],1.01
CCC(C)[C@H]1O[C@]2(C=C[C@@H]1C)C[C@@H]1C[C@@H](C/C=C(\C)[C@@H](OC3C[C@H](OC)C(O[C@H]4C[C@H](OC)[C@@H](O)[C@H](C)O4)[C@H](C)O3)[C@@H](C)/C=C/C=C3\COC4[C@H](O)C(C)=C[C@@H](C(=O)O1)[C@]34O)O2 (stereo partly drawn),red/green cell ratio (normalised),[1]; [16],0.68 (inactive)
same,normalised cell number,[1]; [14],0.88
same,normalised cell number,[1]; [15],0.6
CC(C)[C@@H]1CC[C@](O)(CCl)[C@@H]2C(=O)OCC(C(=O)O)=C[C@H]21,red/green cell ratio (normalised),[1]; [16],0.96 (inactive)
same,normalised cell number,[1]; [14],1
same,normalised cell number,[1]; [15],0.96
CN1CCc2cc3c(cc2[C@H]1C1OC(=O)c2c1ccc1c2OCO1)OCO3 (stereo partly drawn),red/green cell ratio (normalised),[1],1.02 (inactive)
same,normalised cell number,[1]; [14],0.99
same,normalised cell number,[1]; [15],1
same,activity remaining,[11],121% (inactive)
CCN1C[C@]2(OC(=O)c3ccccc3NC(C)=O)CCC(OC)[C@]34C1[C@@H](CC23)[C@@]1(O)CC(OC)[C@H]2CC4C1(O)[C@H]2OC (stereo partly drawn),red/green cell ratio (normalised),[1],1 (inactive)
same,normalised cell number,[1]; [14],0.94
same,normalised cell number,[1]; [15],0.93
C[C@]12CCC3C(CC[C@@H]4CC(=O)CC[C@]34C)C1CCC2=O (stereo partly drawn),red/green cell ratio (normalised),[1],1.04 (inactive)
same,normalised cell number,[1]; [14],0.88
same,normalised cell number,[1]; [15],0.91
Nc1ccc(-c2ccccc2)cc1,red/green cell ratio (normalised),[1]; [16],1.07 (inactive)
same,normalised cell number,[1]; [14],0.96
same,normalised cell number,[1]; [15],1.03
COc1cc([C@@H]2c3cc4c(cc3[C@H](OC(C)=O)C3COC(=O)[C@H]32)OCO4)cc(OC)c1OC (stereo partly drawn),red/green cell ratio (normalised),[1]; [16],1.07 (inactive)
same,normalised cell number,[1]; [14],0.19
same,normalised cell number,[1]; [15],0.2
C[C@@H]1CC[C@H]2[C@@H](C)C(=O)O[C@@H]3O[C@]4(C)CC[C@@H]1[C@]32OO4,red/green cell ratio (normalised),[1]; [16],1.06 (inactive)
same,normalised cell number,[1]; [14],0.97
same,normalised cell number,[1]; [15],1.03
C[C@@H]1[C@H](O)[C@@H](C)/C=C/C=C/CC/C=C/C=C/C=C/C=C/[C@H](OC2O[C@H](C)[C@@H](O)[C@H](N)[C@@H]2O)C[C@@H]2O[C@](O)(C[C@@H](O)[C@H](O)CC[C@@H](O)C[C@@H](O)C[C@@H](O)CC(=O)O[C@H]1C)C[C@H](O)[C@H]2C(=O)O (stereo partly drawn),red/green cell ratio (normalised),[1]; [16],0.86 (inactive)
same,normalised cell number,[1]; [14],1.27
same,normalised cell number,[1]; [15],1.09
CCC(C)C(=O)O[C@@H]1C[C@@]2(C)[C@H](c3ccoc3)OC(=O)CC23OC2(C)O[C@]14C1(C)[C@@H](CC(=O)OC)C5(C)CC1(O)[C@](O)(C5OC(=O)C1(C)OC1C)[C@@H](OC(C)=O)[C@]34O2 (stereo partly drawn),red/green cell ratio (normalised),[1]; [16],1.2 (inactive)
same,normalised cell number,[1]; [14],0.97
same,normalised cell number,[1]; [15],1.16
C=C[C@H]1CN2CC[C@H]1C[C@@H]2[C@H](O)c1ccnc2ccccc12,normalised LDH release,[13],0.806
